Source: the supplement of paper PMC12494721
Structures can show the parent of a compound that is named as a salt.

What was measured:
Settings in all cases: incubation time: 27 h, anaerobic, 37 °C;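 for the amine columns active = adjusted P below 0.05 in both replicates with a change the same way and a mean fold change under 0.8 or over 1.25; inactive = the rest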
[1] = tested on: Clostridium sporogenes DSM 1664; assay: growth (OD595) fold change vs plate DMSO controls (fold change (ratio)); higher = more growth
How it was run: (§1)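 The 96-well mGAM cultures had been kept anaerobic for 27 h at 37 °C before being shaken and read at 595 nm. Blank subtraction, compound background correction with 20 µM compound solutions in water, and a calibration factor of 5 turned the readings into OD. Growth is given as the fold change versus the median of plate DMSO controls. Fold changes above 1.5 were set to NA, and the values are means of 2 biological replicates.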

[2] = tested on: Escherichia coli IAI1; assay: as above
How it was run: as §1

[3] = tested on: Klebsiella aerogenes DSM 30053; assay: as above
How it was run: as §1

[4] = tested on: Ruminococcus gnavus DSM 108212; assay: as above
How it was run: as §1

[5] = tested on: Klebsiella aerogenes DSM 30053; assay: fold change of Histamine concentration vs plate DMSO controls (fold change (ratio)); higher = more amine produced, active = hit call of the paper (significant change in both replicates, either direction)
How it was run: (§2)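 Each value is the fold change relative to DMSO-only wells on the same plate. Four gut bacterial strains were grown anaerobically in mGAM at 37 °C for 27 h in 80 µL wells, starting at OD 0.1 before a 1:1 dilution, with compounds at 20 µM final (sweeteners 50 µM). Whole cultures were extracted with cold acetonitrile/methanol containing 0.1% formic acid, centrifuged, and amines were quantified by LC–triple-quadrupole MS (dynamic MRM) against external calibration curves with within-batch drift correction. Values are means of 2 biological replicates.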

[6] = tested on: Clostridium sporogenes DSM 1664; assay: fold change of Tryptamine concentration vs plate DMSO controls (fold change (ratio)); higher = more amine produced, active = hit call of the paper (significant change in both replicates, either direction)
How it was run: as §2

[7] = tested on: Ruminococcus gnavus DSM 108212; assay: as above
How it was run: as §2

[8] = tested on: Escherichia coli IAI1; assay: fold change of Putrescine concentration vs plate DMSO controls (fold change (ratio)); higher = more amine produced, active = hit call of the paper (significant change in both replicates, either direction)
How it was run: as §2

[9] = tested on: Klebsiella aerogenes DSM 30053; assay: as above
How it was run: as §2

[10] = tested on: Escherichia coli IAI1; assay: fold change of Cadaverine concentration vs plate DMSO controls (fold change (ratio)); higher = more amine produced, active = hit call of the paper (significant change in both replicates, either direction)
How it was run: as §2

[11] = tested on: Klebsiella aerogenes DSM 30053; assay: as above
How it was run: as §2

[12] = tested on: Ruminococcus gnavus DSM 108212; assay: fold change of 2-Phenylethylamine concentration vs plate DMSO controls (fold change (ratio)); higher = more amine produced, active = hit call of the paper (significant change in both replicates, either direction)
How it was run: as §2

Row | Compound | growth [1] | growth [2] | growth [3] | growth [4] | fold change of Histamine concentration [5] | fold change of Tryptamine concentration [6] | fold change of Tryptamine concentration [7] | fold change of Putrescine concentration [8] | fold change of Putrescine concentration [9] | fold change of Cadaverine concentration [10] | fold change of Cadaverine concentration [11] | fold change of 2-Phenylethylamine concentration [12]
1 | CN1CCN(C(c2ccccc2)c2ccccc2)CC1 [Cyclizine hydrochloride] (20 µM) | 0.981 | 0.984 | 0.972 | 1.16 | 1.07 (inactive) | 0.968 (inactive) | 0.996 (inactive) | 1 (inactive) | 1 (inactive) | 1.02 (inactive) | 0.987 (inactive) | 1.03 (inactive)
2 | CCCCCCCC/C=C\CCCCCCCC(N)=O [Oleamide] (20 µM) | 0.884 | 0.989 | 1.01 | 0.968 | 0.969 (inactive) | 1.01 (inactive) | 0.895 (inactive) | 1.02 (inactive) | 1.01 (inactive) | 1.06 (inactive) | 1 (inactive) | 0.862 (inactive)
3 | CSc1nc2cc(Cl)c(Oc3cccc(Cl)c3Cl)cc2[nH]1 [Triclabendazole] (20 µM) | 0.189 | 1.07 | 0.985 | 0.767 | 1.04 (inactive) | 0.0552 (active) | 0.514 (active) | 0.907 (inactive) | 0.984 (inactive) | 1.01 (inactive) | 1.04 (inactive) | 0.671 (inactive)
4 | CCN(CC)CCc1nc(-c2ccccc2)no1 [Oxolamine citrate salt] (20 µM) | 1.13 | 0.976 | 0.968 | 1.01 | 1.04 (inactive) | 1.04 (inactive) | 1.03 (inactive) | 0.967 (inactive) | 1.01 (inactive) | 1.02 (inactive) | 0.987 (inactive) | 1.03 (inactive)
5 | CCCCC(=O)O[C@H]1CC[C@H]2[C@@H]3CCc4cc(O)ccc4[C@H]3CC[C@]12C [Estradiol Valerate] (20 µM) | 0.581 | 0.995 | 0.996 | 1.05 | 0.898 (inactive) | 0.24 (active) | 1 (inactive) | 0.88 (inactive) | 0.925 (inactive) | 0.926 (inactive) | 1.05 (inactive) | 0.953 (inactive)
6 | CC(C)CN(C[C@@H](O)[C@H](Cc1ccccc1)NC(=O)O[C@H]1CO[C@H]2OCC[C@H]21)S(=O)(=O)c1ccc(N)cc1 [Darunavir] (20 µM) | 1.14 | 1 | 1 | 0.966 | 1.05 (inactive) | 1.01 (inactive) | 0.863 (inactive) | 1.04 (inactive) | 0.998 (inactive) | 1.05 (inactive) | 0.996 (inactive) | 0.837 (inactive)
7 | COC(=O)Nc1nc2cc(C(=O)c3ccccc3)ccc2[nH]1 [Mebendazole] (20 µM) | 1.04 | 1 | 1.11 | 0.629 | 0.962 (inactive) | 0.982 (inactive) | 1.01 (inactive) | 1.03 (inactive) | 0.987 (inactive) | 0.998 (inactive) | 1 (inactive) | 1.03 (inactive)
8 | COCC(=O)Nc1c(I)c(C(=O)NCC(O)CO)c(I)c(C(=O)N(C)CC(O)CO)c1I (stereo not drawn) [Iopromide] (20 µM) | 1.27 | 1.02 | 1.06 | 1.02 | 1.01 (inactive) | 1.01 (inactive) | 1.11 (inactive) | 1.09 (inactive) | 0.975 (inactive) | 0.989 (inactive) | 1.02 (inactive) | 1.15 (inactive)
9 | Cc1onc(-c2c(F)cccc2Cl)c1C(=O)N[C@@H]1C(=O)N2[C@@H]1SC(C)(C)[C@@H]2C(=O)O [Flucloxacillin sodium] (20 µM) | 0 | 1.02 | 0.993 | 0 | 0.99 (inactive) | 0.0254 (active) | 0.0375 (active) | 1.01 (inactive) | 1.02 (inactive) | 1.07 (inactive) | 1.02 (inactive) | 0.0397 (active)
10 | CN(C)/N=N/c1[nH]cnc1C(N)=O [Dacarbazine] (20 µM) | 0.822 | 1 | 1.06 | 1.02 | 0.954 (inactive) | 1 (inactive) | 1.01 (inactive) | 0.984 (inactive) | 1.01 (inactive) | 0.993 (inactive) | 1.02 (inactive) | 1.05 (inactive)
11 | CCCC(CCC)C(=O)O [Valproic acid] (20 µM) | 1.23 | 1.01 | 0.99 | 0.931 | 0.977 (inactive) | 1.07 (inactive) | 1.11 (inactive) | 0.943 (inactive) | 0.971 (inactive) | 0.999 (inactive) | 0.999 (inactive) | 1.1 (inactive)
12 | CCN(CC)CCOC(=O)C(c1ccccc1)C1CCCCC1 (stereo not drawn) [Drofenine hydrochloride] (20 µM) | 0.967 | 0.977 | 1 | 0.939 | 1.03 (inactive) | 0.99 (inactive) | 0.866 (inactive) | 1.06 (inactive) | 1.01 (inactive) | 1.04 (inactive) | 0.992 (inactive) | 0.921 (inactive)
13 | CC1=Nc2ccc(Cl)cc2S(=O)(=O)N1 [Diazoxide] (20 µM) | 1.06 | 1.01 | 0.986 | 1.21 | 1.1 (inactive) | 1.09 (inactive) | 1.16 (inactive) | 0.991 (inactive) | 1.06 (inactive) | 0.943 (inactive) | 1.1 (inactive) | 1.35 (active)
14 | O=C(NCC1CCCCN1)c1cc(OCC(F)(F)F)ccc1OCC(F)(F)F (stereo not drawn) [Flecainide acetate] (20 µM) | 0.94 | 0.991 | 1.01 | 0.997 | 1 (inactive) | 0.99 (inactive) | 1.03 (inactive) | 0.98 (inactive) | 0.976 (inactive) | 0.987 (inactive) | 0.989 (inactive) | 1.06 (inactive)
15 | CC(C(=O)O)c1ccc2c(c1)CC(=O)c1ccccc1S2 (stereo not drawn) [Zaltoprofen] (20 µM) | 0.876 | 0.998 | 0.985 | 0.873 | 1.1 (inactive) | 1.01 (inactive) | 1.12 (inactive) | 1.01 (inactive) | 1.04 (inactive) | 0.931 (inactive) | 1.05 (inactive) | 1.33 (inactive)
16 | CC(C)Cn1cnc2c(N)nc3ccccc3c21 [Imiquimod] (20 µM) | 1.1 | 0.977 | 1.02 | 0.323 | 0.998 (inactive) | 0.888 (inactive) | 0.149 (active) | 0.988 (inactive) | 1.02 (inactive) | 1.04 (inactive) | 1 (inactive) | 0.162 (active)
17 | OCCOCCN1CCN(C2=Nc3ccccc3Sc3ccccc32)CC1 [Quetiapine hemifumarate] (20 µM) | 0.966 | 1.13 | 1.07 | 0.982 | 0.894 (inactive) | 1 (inactive) | 1.01 (inactive) | 1.09 (inactive) | 0.978 (inactive) | 0.892 (inactive) | 1.03 (inactive) | 0.991 (inactive)
18 | CC(C)(C)NC[C@H](O)COc1cccc2c1CCCC2=O [(-) Levobunolol hydrochloride] (20 µM) | 0.999 | 0.973 | 0.98 | 0.872 | 1.06 (inactive) | 1 (inactive) | 0.916 (inactive) | 1.04 (inactive) | 1.03 (inactive) | 0.996 (inactive) | 1 (inactive) | 0.866 (inactive)
19 | COc1ccccc1N1CCN(CC(O)COc2cccc3ccccc23)CC1 (stereo not drawn) [Naftopidil dihydrochloride] (20 µM) | 1.11 | 0.99 | 1.17 | 0.961 | 0.884 (inactive) | 1.02 (inactive) | 0.888 (inactive) | 0.981 (inactive) | 1.01 (inactive) | 1.06 (inactive) | 1.02 (inactive) | 0.963 (inactive)
20 | CN(C)c1nc(N(C)C)nc(N(C)C)n1 [Altretamine] (20 µM) | 0.899 | 1.05 | 0.993 | 0.972 | 1.08 (inactive) | 0.977 (inactive) | 1.06 (inactive) | 1.15 (inactive) | 1.04 (inactive) | 1.01 (inactive) | 1 (inactive) | 1.07 (inactive)
21 | Cc1c(OCC(F)(F)F)ccnc1C[S+]([O-])c1nc2ccccc2[nH]1 (stereo not drawn) [Lansoprazole] (20 µM) | 1 | 1.06 | 1.01 | 1.02 | 1.03 (inactive) | 1.02 (inactive) | 0.974 (inactive) | 1.03 (inactive) | 1.01 (inactive) | 1.03 (inactive) | 1.01 (inactive) | 0.971 (inactive)
22 | NC[C@@H]1O[C@H](O[C@H]2[C@@H](O)[C@H](O[C@@H]3[C@@H](O)[C@H](N)C[C@H](N)[C@H]3O[C@H]3O[C@H](CN)[C@@H](O)[C@H](O)[C@H]3N)O[C@@H]2CO)[C@H](N)[C@@H](O)[C@@H]1O [Neomycin sulfate] (20 µM) | 0.902 | 0.997 | 1.02 | 0.938 | 0.893 (inactive) | 1.16 (inactive) | 1.08 (inactive) | 0.954 (inactive) | 0.966 (inactive) | 0.897 (inactive) | 1.02 (inactive) | 1.11 (inactive)
23 | O=C(O)C1CSCN1 (stereo not drawn) [Timonacic] (20 µM) | 0.827 | 1.02 | 1 | 0.956 | 0.992 (inactive) | 1 (inactive) | 1.02 (inactive) | 1.04 (inactive) | 1.01 (inactive) | 1 (inactive) | 1 (inactive) | 0.998 (inactive)
24 | CO[C@@]1(NC(=O)C2SC(=C(C(N)=O)C(=O)O)S2)C(=O)N2C(C(=O)O)=C(CSc3nnnn3C)CS[C@@H]21 (stereo partly drawn) [Cefotetan] (20 µM) | 0 | 0.0332 | 0.987 | 1.17 | 0.528 (active) | 0.0152 (active) | 1.08 (inactive) | 0.606 (inactive) | 0.978 (inactive) | 2.18 (active) | 1.1 (inactive) | 1.1 (inactive)
